VACV mCherry inh: qHTS for Stage-Specific Inhibitors of Vaccinia Orthopoxvirus: mCherry Reporter Primary qHTS. Potency, µM (series often up to 36.5 µM), without a hit: at the top dose activity change, negative = inhibition, most hits filed as inhibitors. Vaccinia virus mCherry reporter infection, fluorescence. actives 0.63% (n = 310,000); calls by dose curve; tested in A549 cells; further: nearly all actives have a fitted effect of over 35% in size
HCV inhibitor: qHTS Assay for Inhibitors of Hepatitis C Virus (HCV). Huh7.5.1 HCVcc-Cre infection, luciferase reporter, 44 h. Potency, µM (titrated, usually from 41.8 µM), inactives show at the top dose activity change, negative = inhibition, actives largely listed as inhibitors. actives 3.4% (n = 340,000). AID 651820, 2012; active means well fitted inhibition curve with a large enough effect; inconclusive means small, poorly fitted or top-dose-only effect, or another doubt; inactive means no such curve, though single readings can be large or run the other way
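After 44 h co-culture of compound, cells and HCVcc-Cre (~0.5 moi), substrate is added for 15 min at room temperature and luciferase measured over 15 sec. Cells were seeded at 1,000/well and pre-cultured 4 h.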
Marburg entry inh: qHTS for inhibitors of binding or entry into cells for Marburg Virus | AID 540276, 2011 | Marburg virus pseudotyped entry inhibition, cell reporter | Potency, µM (highest dose often 37.8 µM), inactives show at the top dose activity change, negative = inhibition, hits mostly inhibitors | actives 1.8% (n = 300,000); calls by dose curve; tested in HEK293 cells
VACV Venus inh: qHTS for Stage-Specific Inhibitors of Vaccinia Orthopoxvirus: Venus Reporter Primary qHTS. Vaccinia virus Venus reporter expression, fluorescence. Potency, µM (titrated, usually from 36.5 µM), without a hit: top-dose activity change, negative = inhibition, actives largely listed as inhibitors. actives 0.46% (n = 330,000); calls by dose curve; tested in A549 cells; further: nearly all actives have a fitted effect of over 30% in size
Lassa entry inh: qHTS for Inhibitors of binding or entry into cells for Lassa Virus; Potency, µM (top dose mostly 37.9 µM), inactives show at the highest dose activity change, negative = inhibition, usual class: inhibitors; Lassa virus pseudotype entry inhibition, cell reporter; actives 1.2% (n = 300,000); calls by dose curve; tested in HEK293 cells; further: nearly all actives have a fitted effect of over 50% in size
* = called active by the depositor; i = inactive; ? = inconclusive; . = no result given; ! = not active in a repeat; [ ] = remark or other dose. In the library only some 4.6% were active in any assay of this set; here they are far more common. On the % scale 0 is the no-effect control and ±100 the full control effect; potency means the concentration at half of the fitted maximal effect.

SMILES	VACV mCherry inh	HCV inhibitor	Marburg entry inh	VACV Venus inh	Lassa entry inh
Cc1ccc(C)c(Cn2nnc3c(=O)[nH]c(C4CCN(C(=O)c5cccs5)CC4)nc32)c1	i	-8%	?	-21%	?
Nc1c(C(=O)Nc2ccccc2Br)sc2nc(-c3cccs3)ccc12	?	.	-18%[46.1 µM]	?	?
COC(=O)c1ccc(S(=O)(=O)N2CCc3ccccc32)cc1	-14%	-15%	2.5µM*	-3%	?
CCOC(=O)c1c(NC(=O)COC(=O)c2ccccc2NC)sc(C(=O)N(C)C)c1C	i	13µM*	?	-2%	?
CCOC(=O)c1cc(S(=O)(=O)N2CCN(c3ccccc3F)CC2)[nH]n1	-4%	.	.	-13%	4%[46.1 µM]
CCCC[C@]1(C(=O)OCC)C[C@H](CN2CCOCC2)OC1=O	.	.	5%	.	.
O=C(NCc1nnc2n1CCN(C(=O)/C=C/c1ccccc1)CC2)c1cccc(F)c1	-12%	.	.	-4%	.
O=C(Nc1nc2c(F)cc(F)cc2s1)c1ccccn1	?	10µM*	?	?	7.1µM*
COc1ccc(C(C)N(C)Cc2nc(N3CCN(C(=O)c4ccco4)CC3)c3ccccc3n2)cc1 (centres undefined)	2%	.	.	0%	.
CN(CCNC(=O)c1ccc(/C=N\O)nc1)Cc1ccccc1	.	.	9%	.	.
CC(=O)Nc1ccc(N2CCN(Cc3ccccc3F)CC2)cc1	.	32%	26%	.	?
CCC1CN(CCNC(=O)c2ccc(N3CCOCC3)cc2)Cc2cc(OC)ccc2O1 (centres undefined)	-19%	.	.	-11%	.
CCOC(=O)c1ccccc1NC(=O)c1c(F)c(F)c(F)c(F)c1F	.	10µM*	?	.	-12%
Cc1nc(/N=C(\N)NC(=O)c2ccccc2)nc2ccccc12	i	?	?	-4%	1%
Cc1ccc(C2CC(c3ccccc3)=NN2C(=S)Nc2ccccc2)o1 (centres undefined)	.	?	?	?	4µM*
COc1ccc(OC)c(-c2csc(N(Cc3ccco3)C(=O)c3cccs3)n2)c1	.	13µM*	?	.	6%
CC1CCc2c(nc3sc4c(c3c2N)CCCC4)C1 (centres undefined)	-20%	11µM*	11µM*	?	-27%[46.1 µM]
Cc1cc(C)nc(NC(N)=NC2CCCCC2)n1	-14%	?	-33%	-27%	1%
CCC(C)NC(=O)CSc1nc2cc3c(cc2c(=O)n1CCCC(=O)NCc1ccc2c(c1)OCO2)OCO3 (centres undefined)	-1%	.	.	-4%	1%[46.1 µM]
CCN(CC)CCCNC(=O)c1cc(Cl)c(NC(=O)C2=C(C)OCCS2)cc1OC	-3%	11µM*	?	-23%	-2%[46.1 µM]
C[C@@H]1O[C@H](O[C@H]2C[C@@H](O)[C@]3(CO)[C@H]4[C@H](O)C[C@]5(C)[C@@H](C6=CC(=O)OC6)CC[C@@]5(O)[C@H]4CC[C@]3(O)C2)[C@@H](O)[C@H](O)[C@H]1O	.	.	0.065µM*	.	.
COc1ccc(CCNC(=O)[C@H](C)N2C(=O)N3CCc4c([nH]c5ccccc45)[C@@]3(C)C2=O)cc1OC	-7%	1µM*	.	-19%	.
O=C(COc1ccc2ccc(=O)oc2c1)N1CCN(C(=O)C2COc3ccccc3O2)CC1 (centres undefined)	-14%	?	-22%[46.1 µM]	-8%	-20%[46.1 µM]
CCOc1cc(N2CCOCC2)c(OCC)cc1NC(=O)c1ccc(OC)cc1	-10%	4.5µM*	?	-4%	-23%
O=[N+]([O-])c1ccc(C[n+]2cccc3ccccc32)cc1	-18%	8%	8%[46.1 µM]	-9%	14%
SMILES	VACV mCherry inh	HCV inhibitor	Marburg entry inh	VACV Venus inh	Lassa entry inh
Cc1ccc(-n2nc(C)c3c(C(=O)NCCc4ccc(S(N)(=O)=O)cc4)cc(C)nc32)cc1	-22%	.	.	-15%	23%[46.1 µM]
CC(=O)CCc1oc2ccc(C)cc2c1-c1ccccc1	-14%	-12%	1%	-12%	4µM*
CCOC(=O)c1c(-c2ccccc2)csc1NC(=O)C(C)NCCCN1CCOCC1 (centres undefined)	i	10µM*	?	-24%	?
Cc1c(C(=O)Oc2ccc(Br)cc2)sc2ncn(Cc3ccccc3F)c(=O)c12	-4%	.	.	5%	?
CCOc1ccccc1NC(=O)c1ccc(C(=O)Nc2ccccc2OCC)cc1	-10%	.	.	-16%	-22%[46.1 µM]
Cc1ccc(NC(=O)Cc2ccccc2Cl)cc1S(=O)(=O)N(C)C	?	?	?	-22%	?
O=S(=O)(Nc1ccc(-c2nc3ccccc3o2)cc1)c1ccccc1	.	-7%	23%	.	20%
CCCC1=Nc2cc(C(=O)NCCOC)ccc2Sc2ccccc21	?	.	?	-27%	?
CCC(C)c1ccc(OCC(=O)Nc2cccc3ccc(C)nc23)cc1 (centres undefined)	-14%	.	5%[46.1 µM]	-10%	?
CCCCCCN1CCN(C2CN(Cc3ccc(F)cc3)S(=O)(=O)C2)CC1 (centres undefined)	0%	.	.	-11%	-2%[46.1 µM]
c1ccc(CCCNc2ncnc3nc[nH]c23)cc1	-10%	?	7%	-12%	3%
COc1ccc(/C=C(/C(=O)c2cccs2)N2C=CC=CC2=C(C#N)C#N)cc1	.	?	-1%	.	.
Cc1cccc(CSc2nnnn2-c2ccccc2)c1	-3%[1.46 µM]	-26%	?	-7%	10µM*
CCC(CC)c1nnc(NC(=O)c2cccc(S(=O)(=O)N3CCc4ccccc43)c2)s1	-13%	17%	-22%	-10%	?
O=S(=O)(NCCc1csc2nc(-c3ccc(Cl)cc3)nn12)c1ccc(Oc2ccccc2)cc1	?	.	.	?	-9%[46.1 µM]
O=C(NC1CCN(Cc2ccc(Cl)cc2)CC1)c1cn(-c2ccccc2)nc1-c1cccnc1	.	11µM*	.	.	.
CN(C)CC(C)(O)c1ccc2c(c1)CN(Cc1cn(C)c3ccccc13)CCO2 (centres undefined)	-12%	.	.	12%	.
CC(C)(C)c1ccc(OCCCCCCN2CCNCC2)cc1	-16%[7.34 µM]	7.9µM*	?	-5%[7.34 µM]	-23%
O=C(c1ccccc1F)N(Cc1cc2cc3c(cc2nc1N1CCOCC1)CCC3)CC1CCCO1 (centres undefined)	-15%	.	.	-7%	.
Nc1nc2ccccc2n1/N=C/c1cccnc1	-1%	31%	0%	-11%	?
O=C1NC(=Nc2ccccc2)/C(=C/c2ccco2)S1	.	11µM*	-16%	.	-1%
NC[C@H]1O[C@H](O[C@H]2[C@H](O)[C@@H](O[C@H]3O[C@H](CO)[C@@H](O)[C@H](N)[C@H]3O)[C@H](N)C[C@@H]2N)[C@H](N)[C@@H](O)[C@@H]1O	-16%	.	.	-9%	.
Cc1ccn2c(c1)nc(=O)c1cc(S(=O)(=O)N3CCC(C)CC3)c(Cl)cc12	2%	.	-12%[46.1 µM]	5%	20%[46.1 µM]
COc1cc2c(cc1NC(=O)CSc1nc3ccccc3[nH]1)oc1ccccc12	?	8.9µM*	21µM*	-21%	?
Cc1ccc(NC(=O)/C=C/c2ccco2)cc1S(=O)(=O)N1CCCCCC1	.	2.8µM*	.	.	.
O=C(c1ccnc(-n2cnnn2)c1)N1CCOc2ccc(C(O)CCc3ccccc3)cc2C1 (centres undefined)	-8%	.	.	-1%	.
CCc1ccc(-n2nc(CO)c(C(=O)NC(C)c3ccc(Cl)cc3)n2)cc1 (centres undefined)	-16%	.	-2%[46.1 µM]	-16%	?
Cc1coc2c1C(=O)C(=O)c1c-2ccc2c(C)cccc12	?	3%	.	7.1µM*	.
COc1ccc(OC)c(-c2cc(C(=O)Nc3c(C)nn(Cc4ccccc4Cl)c3C)no2)c1	-13%	16µM*	-3%	-27%	-10%
Cc1ccc(/C=N/N2C(=S)SC(C)(C)C2N(O)C(=O)Nc2ccc([N+](=O)[O-])cc2)cc1 (centres undefined)	?	11µM*	?	?	-4%

High-throughput results: PubChem, National Center for Advancing Translational Sciences (NCATS)
